# Structures can show the parent of a compound that is named as a salt. Values without a mark were called inactive.
# Tested on: Mel-DCC-11-R
# Experiment: cell viability relative to DMSO control (fraction of DMSO control); higher = less cytotoxic, active = 0.8 or less
# Settings: 1 µM; 120 h; vemurafenib co-treatment 0 µM
# Method in brief: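 Luminescence from ATPlite 1step was read after 120 h in 384-well plates carrying 315 approved anti-cancer drugs (TargetMol), acoustically pre-spotted to give 1 µM in duplicate. Cells were seeded in 40 µl per well: 2500/well NHEM-hTERT immortalized melanocytes and 1500/well patient-derived Mel-DCC-11 and Mel-DCC-11-R, its resistant subline, which was assayed alone and with 8 µM of its selecting drug. Viability was normalised to vehicle-treated controls and averaged across duplicate wells.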
row,Structure (SMILES),cell viability
1,Cc1nc(Nc2ncc(C(=O)Nc3c(C)cccc3Cl)s2)cc(N2CCN(CCO)CC2)n1.O [Dasatinib monohydrate],1.65
2,Cc1ccc(NC(=O)c2ccc(CN3CCN(C)CC3)cc2)cc1Nc1nc(-c2cccnc2)cs1 [Masitinib],1.1
3,COc1ccc(C(Cl)=C(c2ccc(OC)cc2)c2ccc(OC)cc2)cc1 [Chlorotrianisene],0.86
4,COc1cc2ncnc(Nc3ccc(F)c(Cl)c3)c2cc1OCCCN1CCOCC1 [Gefitinib],0.893
5,CO[C@H]1C[C@@H]2CC[C@@H](C)[C@@](O)(O2)C(=O)C(=O)N2CCCC[C@H]2C(=O)O[C@H]([C@H](C)C[C@@H]2CC[C@@H](OC(=O)C(C)(CO)CO)[C@H](OC)C2)CC(=O)[C@H](C)/C=C(\C)[C@@H](O)[C@@H](OC)C(=O)[C@H](C)C[C@H](C)/C=C/C=C/C=C/1C [Temsirolimus],1.53
6,CC(/C=C/C=C(\C)C(=O)O[C@@H]1O[C@H](CO[C@@H]2O[C@H](CO)[C@@H](O)[C@H](O)[C@H]2O)[C@@H](O)[C@H](O)[C@H]1O)=C\C=C\C=C(C)\C=C\C=C(/C)C(=O)O[C@@H]1O[C@H](CO[C@@H]2O[C@H](CO)[C@@H](O)[C@H](O)[C@H]2O)[C@@H](O)[C@H](O)[C@H]1O [Crocin],0.985
7,COC(=O)C[C@](O)(CCCC(C)(C)O)C(=O)O[C@@H]1C(OC)=CC23CCCN2CCc2cc4c(cc2[C@H]13)OCO4 (stereo partly specified) [Homoharringtonine],0.0454 (active)
8,C=CC(=O)Nc1cc(Nc2nccc(-c3cn(C)c4ccccc34)n2)c(OC)cc1N(C)CCN(C)C [Osimertinib],1.06
9,CC=Cc1ccc(OC)cc1 (stereo in doubt) [cis-Anethol],1.26
10,COc1cc2nccc(Oc3ccc(NC(=O)C4(C(=O)Nc5ccc(F)cc5)CC4)cc3)c2cc1OC [Cabozantinib],1.1
11,CC(C)[C@H](NC(=O)[C@H](CC(=O)O)NC(=O)[C@H](CCCCN)NC(=O)[C@@H](N)CCCNC(=N)N)C(=O)N[C@@H](Cc1ccc(O)cc1)C(=O)O [Thymopentin],1.21
12,COC(=O)/C=C/C(=O)OC [Dimethyl fumarate],1.06
13,Nc1nc(Cl)nc2c1ncn2[C@H]1C[C@H](O)[C@@H](CO)O1 [Cladribine],0.977
14,CO[C@@]12[C@H](COC(N)=O)C3=C(C(=O)C(C)=C(N)C3=O)N1C[C@@H]1N[C@@H]12 [Mitomycin C],1.6
15,O=C(/C=C\n1cnc(-c2cc(C(F)(F)F)cc(C(F)(F)F)c2)n1)NNc1cnccn1 [Selinexor],1.59
16,CCN(CC)CCNC(=O)c1c(C)[nH]c(/C=C2\C(=O)Nc3ccc(F)cc32)c1C.C[C@@H](CC(=O)O)C(=O)O [Sunitinib Malate],1.08
17,CCCc1cc(C)[nH]c(=O)c1CNC(=O)c1cc(-c2ccnc(N3CCN(C)CC3)c2)cc2c1cnn2C(C)C,0.999
18,CCS(=O)(=O)N1CC(CC#N)(n2cc(-c3ncnc4[nH]ccc34)cn2)C1 [Baricitinib],1
19,Cc1ccc(NC(=O)C2(c3ccc4c(c3)OC(F)(F)O4)CC2)nc1-c1cccc(C(=O)O)c1 [Lumacaftor],0.946
20,O=NN(CCCl)C(=O)NCCCl [Carmustine],0.987
21,CCCCCCCCCCCCCCCCCCOCC(O)CO (stereo unspecified) [Batyl alcohol],0.92
22,Nc1nc(F)nc2c1ncn2[C@@H]1O[C@H](CO)[C@@H](O)[C@@H]1O [Fludarabine],1.2
23,O=C(CCCCCCC(=O)Nc1ccccc1)NO [Vorinostat],0.923

# Same assay, conditions: 1 µM; 120 h; vemurafenib co-treatment 8 µM
row,Structure (SMILES),cell viability
1,Cc1nc(Nc2ncc(C(=O)Nc3c(C)cccc3Cl)s2)cc(N2CCN(CCO)CC2)n1.O [Dasatinib monohydrate],1.54
2,Cc1ccc(NC(=O)c2ccc(CN3CCN(C)CC3)cc2)cc1Nc1nc(-c2cccnc2)cs1 [Masitinib],0.944
3,COc1ccc(C(Cl)=C(c2ccc(OC)cc2)c2ccc(OC)cc2)cc1 [Chlorotrianisene],0.833
4,COc1cc2ncnc(Nc3ccc(F)c(Cl)c3)c2cc1OCCCN1CCOCC1 [Gefitinib],0.629 (active)
5,CO[C@H]1C[C@@H]2CC[C@@H](C)[C@@](O)(O2)C(=O)C(=O)N2CCCC[C@H]2C(=O)O[C@H]([C@H](C)C[C@@H]2CC[C@@H](OC(=O)C(C)(CO)CO)[C@H](OC)C2)CC(=O)[C@H](C)/C=C(\C)[C@@H](O)[C@@H](OC)C(=O)[C@H](C)C[C@H](C)/C=C/C=C/C=C/1C [Temsirolimus],0.786 (active)
6,CC(/C=C/C=C(\C)C(=O)O[C@@H]1O[C@H](CO[C@@H]2O[C@H](CO)[C@@H](O)[C@H](O)[C@H]2O)[C@@H](O)[C@H](O)[C@H]1O)=C\C=C\C=C(C)\C=C\C=C(/C)C(=O)O[C@@H]1O[C@H](CO[C@@H]2O[C@H](CO)[C@@H](O)[C@H](O)[C@H]2O)[C@@H](O)[C@H](O)[C@H]1O [Crocin],1.03
7,COC(=O)C[C@](O)(CCCC(C)(C)O)C(=O)O[C@@H]1C(OC)=CC23CCCN2CCc2cc4c(cc2[C@H]13)OCO4 (stereo partly specified) [Homoharringtonine],0.0543 (active)
8,C=CC(=O)Nc1cc(Nc2nccc(-c3cn(C)c4ccccc34)n2)c(OC)cc1N(C)CCN(C)C [Osimertinib],0.884
9,CC=Cc1ccc(OC)cc1 (stereo in doubt) [cis-Anethol],0.591 (active)
10,COc1cc2nccc(Oc3ccc(NC(=O)C4(C(=O)Nc5ccc(F)cc5)CC4)cc3)c2cc1OC [Cabozantinib],0.427 (active)
11,CC(C)[C@H](NC(=O)[C@H](CC(=O)O)NC(=O)[C@H](CCCCN)NC(=O)[C@@H](N)CCCNC(=N)N)C(=O)N[C@@H](Cc1ccc(O)cc1)C(=O)O [Thymopentin],1.04
12,COC(=O)/C=C/C(=O)OC [Dimethyl fumarate],1.13
13,Nc1nc(Cl)nc2c1ncn2[C@H]1C[C@H](O)[C@@H](CO)O1 [Cladribine],0.722 (active)
14,CO[C@@]12[C@H](COC(N)=O)C3=C(C(=O)C(C)=C(N)C3=O)N1C[C@@H]1N[C@@H]12 [Mitomycin C],0.859
15,O=C(/C=C\n1cnc(-c2cc(C(F)(F)F)cc(C(F)(F)F)c2)n1)NNc1cnccn1 [Selinexor],0.678 (active)
16,CCN(CC)CCNC(=O)c1c(C)[nH]c(/C=C2\C(=O)Nc3ccc(F)cc32)c1C.C[C@@H](CC(=O)O)C(=O)O [Sunitinib Malate],0.927
17,CCCc1cc(C)[nH]c(=O)c1CNC(=O)c1cc(-c2ccnc(N3CCN(C)CC3)c2)cc2c1cnn2C(C)C,0.88
18,CCS(=O)(=O)N1CC(CC#N)(n2cc(-c3ncnc4[nH]ccc34)cn2)C1 [Baricitinib],1.22
19,Cc1ccc(NC(=O)C2(c3ccc4c(c3)OC(F)(F)O4)CC2)nc1-c1cccc(C(=O)O)c1 [Lumacaftor],1.04
20,O=NN(CCCl)C(=O)NCCCl [Carmustine],1.02
21,CCCCCCCCCCCCCCCCCCOCC(O)CO (stereo unspecified) [Batyl alcohol],0.995
22,Nc1nc(F)nc2c1ncn2[C@@H]1O[C@H](CO)[C@@H](O)[C@@H]1O [Fludarabine],0.977
23,O=C(CCCCCCC(=O)Nc1ccccc1)NO [Vorinostat],1.04

# Source: the supplement of paper PMC12808144
